Source: the supplement of paper PMC11624193, “Coupling cellular drug-target engagement to downstream pharmacology with CeTEAM” (Nature Communications, 2024)
± gives the standard deviation of the averaged measurements.

Biological target: PARP1 L713F-nLuc biosensor (HCT116) (UniProt P09874)
Assay: PARP1 L713F-nLuc/akaLuc ratio relative to DMSO control (biosensor stabilization) (fold change); higher = more PARP1 biosensor stabilization (target engagement / stabilizer), active = hit call of the paper
Details: stock concentration (mM; final µM = stock mM x 1): 10; 24 h;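 active = log2 fold change beyond 2 SD from the library mean after excluding viability outliers; inactive = within 2 SD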

Sequence of PARP1 L713F-nLuc biosensor (HCT116) (P09874 whole entry L713F, looked up): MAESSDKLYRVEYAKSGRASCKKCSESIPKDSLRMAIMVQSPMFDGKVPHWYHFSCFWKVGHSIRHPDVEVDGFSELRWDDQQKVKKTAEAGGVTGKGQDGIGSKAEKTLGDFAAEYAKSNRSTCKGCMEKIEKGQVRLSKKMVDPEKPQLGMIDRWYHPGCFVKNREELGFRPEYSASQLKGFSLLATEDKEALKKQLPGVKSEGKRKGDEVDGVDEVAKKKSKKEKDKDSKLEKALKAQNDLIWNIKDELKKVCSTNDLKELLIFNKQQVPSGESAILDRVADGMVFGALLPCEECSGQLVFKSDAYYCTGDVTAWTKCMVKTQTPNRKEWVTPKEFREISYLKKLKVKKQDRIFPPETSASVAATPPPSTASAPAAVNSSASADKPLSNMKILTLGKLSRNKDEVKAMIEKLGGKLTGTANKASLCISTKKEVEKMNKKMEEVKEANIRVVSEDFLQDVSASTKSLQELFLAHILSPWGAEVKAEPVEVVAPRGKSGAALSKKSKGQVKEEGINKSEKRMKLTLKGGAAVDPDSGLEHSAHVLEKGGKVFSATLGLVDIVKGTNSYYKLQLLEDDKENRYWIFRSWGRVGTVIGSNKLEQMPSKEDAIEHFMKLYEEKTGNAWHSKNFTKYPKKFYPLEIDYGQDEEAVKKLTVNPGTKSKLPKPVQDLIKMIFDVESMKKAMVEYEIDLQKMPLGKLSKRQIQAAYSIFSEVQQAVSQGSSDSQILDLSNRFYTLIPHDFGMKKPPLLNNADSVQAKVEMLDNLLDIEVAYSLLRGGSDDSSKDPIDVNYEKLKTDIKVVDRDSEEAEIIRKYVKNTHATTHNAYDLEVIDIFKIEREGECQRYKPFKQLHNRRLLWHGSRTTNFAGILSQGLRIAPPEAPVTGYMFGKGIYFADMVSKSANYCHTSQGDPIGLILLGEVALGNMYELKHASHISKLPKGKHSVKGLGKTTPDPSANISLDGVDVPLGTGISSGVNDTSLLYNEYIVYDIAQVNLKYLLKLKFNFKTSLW

| SMILES | PARP1 L713F-nLuc/akaLuc ratio |
| --- | --- |
| N=C(NOCC(O)CN1CCCCC1)c1cccnc1 (stereo unspecified) | 0.933 (inactive) |
| CC(C)(C)c1cc(NC(=O)Nc2ccc(-c3cn4c(n3)sc3cc(OCCN5CCOCC5)ccc34)cc2)no1 [Quizartinib (AC220)] | 0.802 (inactive) |
| Cc1cc(-c2nc(-c3ccc(OC(F)(F)F)cc3)no2)nn1Cc1ccnc(N2CCN(C3CC3)CC2)c1 | 0.46 ± 0.17 |
| CCS(=O)(=O)N1CCN(c2ccc(Nc3ncc(C(N)=O)c(NC4CC4)n3)cc2)CC1 | 1.99 (inactive) |
| N#Cc1c(Oc2ccc(F)c(NC(=O)Cc3cccc(C(F)(F)F)c3)c2)ccc2nc(NC(=O)C3CC3)sc12 | 0.538 (inactive) |
| C[C@H](Nc1cc(-c2cnn(C)c2)cc(Nc2cnccn2)n1)c1ccc(F)cc1 [Ilginatinib] | 0.485 (inactive) |
